Experimental data published in PubChem BioAssay (Tox21).
Inconclusive results are not listed. Active and inactive are the calls of the source. Unless noted, the call rests on the fitted dose curve; in most records, active means well fitted curve in the direction sought with a large enough effect in the repeat runs; inconclusive means weak or mixed curves; inactive means no such curve, though single readings can be large; an effect the other way counts as inactive or inconclusive.

Tests used:
[1] = qHTS assay to identify small molecule agonists of the peroxisome proliferator-activated receptor delta (PPARd) signaling pathway - cell viability counter screen (AID 743211); further: on the % scale 0 is the no-effect control and ±100 the full control effect; nearly all actives have a fitted effect of over 55% in size
How it was run: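 Tox21 library compounds, delivered in DMSO, were incubated 17 h with PPARd-bla HEK293H cells; cytotoxicity was taken from CellTiter-Glo luminescence read 30 min after reagent addition.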

[2] = target: Peroxisome proliferator-activated receptor delta (Homo sapiens) (UniProt Q03181); assay: qHTS assay to identify small molecule agonists of the peroxisome proliferator-activated receptor delta (PPARd) signaling pathway (AID 743212; calls by dose curve; further: on the % scale 0 is the no-effect control and ±100 the full control effect)
How it was run: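 HEK293H UAS-bla reporter cells, human PPARd system; compounds delivered in DMSO after 5 h plating, then at 37 C. Beta-lactamase FRET read, 2 h RT substrate step.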

[3] = qHTS assay to identify small molecule antagonists of the peroxisome proliferator-activated receptor delta (PPARd) signaling pathway - cell viability counter screen (AID 743213); further: on the % scale 0 is the no-effect control and ±100 the full control effect; nearly all actives have a fitted effect of over 50% in size
How it was run: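 PPARd-bla HEK293H cells were treated with compounds plus agonist L165041 (300 nM final) for 17 h at 37 C. Viability was then read in the same wells by CellTiter-Glo luminescence after 30 min at room temperature.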

[4] = target: Peroxisome proliferator-activated receptor delta (Homo sapiens) (UniProt Q03181); assay: qHTS assay to identify small molecule antagonists of the peroxisome proliferator-activated receptor delta (PPARd) signaling pathway (AID 743215; active means well fitted inhibition curve with a large enough effect in the signal ratio in the repeat runs, not every such curve was filed as active; the % refers to the signal ratio;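 further: cells stimulated with agonist L165041 at 300 nM final during compound exposure; series mostly up to about 62 µM; on the % scale 0 is the no-effect control and ±100 the full control effect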)
How it was run: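 Inhibition of L165041-driven (300 nM final) PPARd signaling is scored in HEK293H UAS-bla cells. Exposure lasts 17 h at 37 C; beta-lactamase activity is then read by FRET substrate fluorescence after 2 h at room temperature.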

[5] = target: Bile acid receptor (Homo sapiens) (UniProt Q96RI1); assay: qHTS assay to identify small molecule antagonists of the farnesoid-X-receptor (FXR) signaling pathway (AID 743217; active means well fitted inhibition curve with a large enough effect in the signal ratio in the repeat runs, not every such curve was filed as active; the % refers to the signal ratio; further: on the % scale 0 is the no-effect control and ±100 the full control effect)
How it was run: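 Antagonist mode against 50 uM (final) chenodeoxycholic acid stimulation in FXR-bla HEK 293T cells, 16 h at 37 °C. Inhibition detected as reduced beta-lactamase activity via LiveBLAzer B/G FRET fluorescence after 2 h at room temperature.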

[6] = qHTS assay to identify small molecule agonists of the farnesoid-X-receptor (FXR) signaling pathway - cell viability counter screen (AID 743218); further: on the % scale 0 is the no-effect control and ±100 the full control effect; nearly all actives have a fitted effect of over 45% in size
How it was run: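 Cytotoxicity counter-screen run in parallel, same wells: FXR-UAS-bla HEK 293T cells dosed 16 h at 37 C, viability read by CellTiter-Glo luminescence after 30 min at room temperature.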

[7] = target: Bile acid receptor (Homo sapiens) (UniProt Q96RI1); assay: qHTS assay to identify small molecule agonists of the farnesoid-X-receptor (FXR) signaling pathway (AID 743220; active means well fitted activation curve with a large enough effect in the signal ratio in the repeat runs, not every such curve was filed as active; the % refers to the signal ratio; further: on the % scale 0 is the no-effect control and ±100 the full control effect)
How it was run: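 Beta-lactamase reporter under UAS control in GeneBLAzer FXR HEK 293T cells (5000/well) measured with LiveBLAzer FRET substrate after 2 h at room temperature. Compound exposure lasted 16 h at 37C.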

[8] = qHTS assay to identify small molecule antagonists of the farnesoid-X-receptor (FXR) signaling pathway - cell viability counter screen (AID 743221; active means well fitted cell-killing curve with a large enough effect in the repeat runs, not every such curve was filed as active; further: on the % scale 0 is the no-effect control and ±100 the full control effect; nearly all actives have a fitted effect of over 50% in size)
How it was run: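 Cytotoxicity is taken from ATP luminescence (CellTiter-Glo, 30 min, room temperature) in FXR-bla HEK 293T cells previously incubated 16 h at 37 C with compound and chenodeoxycholic acid at 50 uM final.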

[9] = target: Vitamin D3 receptor (Homo sapiens) (UniProt P11473); assay: qHTS assay to identify small molecule agonists of the vitamin D receptor (VDR) signaling pathway (AID 743222; calls by dose curve; further: on the % scale 0 is the no-effect control and ±100 the full control effect)
How it was run: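 Quantitative HTS agonist-mode screen: compounds in DMSO were pin-transferred onto VDR-bla cells and incubated 16 h at 37C, 5% CO2. Reporter activity was detected with LiveBLAzer B/G FRET substrate after 2 h at room temperature.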

[10] = target: Vitamin D3 receptor (Homo sapiens) (UniProt P11473); assay: qHTS assay to identify small molecule antagonists of the vitamin D receptor (VDR) signaling pathway (AID 743223; active means well fitted inhibition curve with a large enough effect in the signal ratio in the repeat runs, not every such curve was filed as active; the % refers to the signal ratio; further: on the % scale 0 is the no-effect control and ±100 the full control effect)
How it was run: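 Quantitative HTS in VDR-bla reporter cells stimulated with 1alpha,25-dihydroxyvitamin D3, 3 nM final. Compound exposure 16 h, 37C, 5% CO2. Read-out: beta-lactamase FRET substrate fluorescence, 2 h RT.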

[11] = qHTS assay to identify small molecule agonists of the vitamin D receptor (VDR) signaling pathway - cell viability counter screen (AID 743224); further: series mostly up to about 63 µM; on the % scale 0 is the no-effect control and ±100 the full control effect; nearly all actives have a fitted effect of over 50% in size
How it was run: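 Viability is measured in the same wells as the VDR-bla reporter assay: after 16 h compound treatment and 2 h substrate loading, CellTiter-Glo is added and luminescence read 30 min later.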

[12] = qHTS assay to identify small molecule antagonists of the vitamin D receptor (VDR) signaling pathway - cell viability counter screen (AID 743225); further: on the % scale 0 is the no-effect control and ±100 the full control effect; nearly all actives have a fitted effect of over 50% in size
How it was run: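 Same-well multiplex: following 16 h treatment of HEK 293T cells carrying a UAS-driven beta-lactamase reporter with compound and agonist (3 nM final), and a 2 h FRET substrate step, CellTiter-Glo was added and luminescence read after 30 min.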

[13] = qHTS assay to identify small molecule agonists of the NFkB signaling pathway (AID 1159509; active means well fitted curve in the direction sought with a large enough effect in the signal ratio in the repeat runs, not every such curve was filed as active; the % refers to the signal ratio)
How it was run: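 NFkB-bla ME-180 cells with a beta-lactamase reporter under an NF-kB response element were plated overnight, treated with compounds in DMSO for 5 hr at 37 C, then loaded with FRET substrate for 1.5 hr at room temperature.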

[14] = qHTS assay to identify small molecule agonists of the NFkB signaling pathway - cell viability counter screen (AID 1159515; calls by dose curve; further: series mostly up to about 61 µM; on the % scale 0 is the no-effect control and ±100 the full control effect; nearly all actives have a fitted effect of over 55% in size)
How it was run: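 Multiplexed viability readout: after the 5 hr compound exposure and 1.5 hr FRET substrate step, CellTiter-Glo reagent went into the same NFkB-bla ME-180 wells; ATP luminescence was measured after 30 min at room temperature.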

[15] = qHTS assay to identify small molecule agonists of the endoplasmic reticulum stress response signaling pathway (AID 1159516; active means well fitted activation curve with a large enough effect in the signal ratio in the repeat runs, not every such curve was filed as active; the % refers to the signal ratio; further: on the % scale 0 is the no-effect control and ±100 the full control effect)
How it was run: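 Tox21 10K library screened in quantitative HTS format on ESRE-bla HeLa cells, a beta-lactamase reporter under ER stress response element control; 5 hr treatment, FRET read.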

[16] = qHTS assay to identify small molecule agonists of the endoplasmic reticulum stress response signaling pathway - cell viability counter screen (AID 1159517; calls by dose curve)
How it was run: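 Cells, HeLa ESRE-bla; density, 1,500/well; dosing, 5 hr at 37 C, 5% CO2; readout, CellTiter-Glo luminescence after 30 min RT.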

[17] = qHTS assay to identify small molecule antagonists of the retinoid-related orphan receptor gamma (ROR-gamma) signaling pathway - cell viability counter screen (AID 1159520)
How it was run: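 Cytotoxicity was read from cellular ATP (CellTiter-Glo luminescence) after 16 hr at 37 C with 1 uM doxycycline induction. The inducer was added 2 hr after compound transfer to Tet-on ROR gamma CHO cells.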

[18] = target: Nuclear receptor ROR-gamma (Homo sapiens) (UniProt P51449); assay: qHTS assay to identify small molecule antagonists of the retinoid-related orphan receptor gamma (ROR-gamma) signaling pathway (AID 1159521)
How it was run: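 Inducible-expression reporter assay: doxycycline (1 uM final) switched on RORγ in CHO cells bearing a ROR response element-luciferase construct, with test compounds present from 2 h beforehand. Decreased luminescence after 16 h defined antagonist activity.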

[19] = qHTS assay to identify small molecule agonists of the AP-1 signaling pathway - cell viability counter screen (AID 1159525; calls by dose curve; further: nearly all actives have a fitted effect of over 55% in size)
How it was run: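 Luminescent ATP readout (Cell Titer Glo, 30 min RT), normalised to DMSO and tetra n-octyl ammonium bromide controls. Cells were ME-180 AP-1-bla in 0.5% dialyzed FBS Opti-MEM, with a 5 h, 37 °C compound exposure.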

[20] = qHTS assay to identify small molecule agonists of the AP-1 signaling pathway (AID 1159526; calls by dose curve; further: on the % scale 0 is the no-effect control and ±100 the full control effect)

Sequence of Peroxisome proliferator-activated receptor delta (Homo sapiens) (Q03181 whole entry, looked up): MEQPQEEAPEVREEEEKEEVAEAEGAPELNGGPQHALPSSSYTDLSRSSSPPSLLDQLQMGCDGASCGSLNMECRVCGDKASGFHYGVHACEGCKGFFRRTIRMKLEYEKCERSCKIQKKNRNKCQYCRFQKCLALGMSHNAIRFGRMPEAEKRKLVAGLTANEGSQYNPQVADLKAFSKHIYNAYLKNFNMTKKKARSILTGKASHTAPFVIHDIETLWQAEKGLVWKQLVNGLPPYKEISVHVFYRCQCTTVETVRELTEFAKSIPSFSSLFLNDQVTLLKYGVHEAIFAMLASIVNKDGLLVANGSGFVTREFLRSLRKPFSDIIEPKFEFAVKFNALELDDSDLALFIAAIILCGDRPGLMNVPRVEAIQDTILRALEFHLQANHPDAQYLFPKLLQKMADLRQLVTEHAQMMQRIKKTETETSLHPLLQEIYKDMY
Sequence of Vitamin D3 receptor (Homo sapiens) (P11473 whole entry, looked up): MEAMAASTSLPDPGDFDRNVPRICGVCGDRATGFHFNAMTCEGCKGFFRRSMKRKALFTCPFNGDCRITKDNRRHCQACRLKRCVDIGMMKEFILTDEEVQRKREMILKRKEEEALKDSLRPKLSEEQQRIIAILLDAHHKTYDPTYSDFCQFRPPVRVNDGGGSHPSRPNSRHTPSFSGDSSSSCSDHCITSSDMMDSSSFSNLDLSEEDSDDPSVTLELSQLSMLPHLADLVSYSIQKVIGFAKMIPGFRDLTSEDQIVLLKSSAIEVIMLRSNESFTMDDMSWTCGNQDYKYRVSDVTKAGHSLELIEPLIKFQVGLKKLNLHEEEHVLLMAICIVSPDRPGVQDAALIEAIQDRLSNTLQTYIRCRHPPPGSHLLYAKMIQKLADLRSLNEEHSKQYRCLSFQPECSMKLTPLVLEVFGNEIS
Sequence of Bile acid receptor (Homo sapiens) (Q96RI1 whole entry, looked up): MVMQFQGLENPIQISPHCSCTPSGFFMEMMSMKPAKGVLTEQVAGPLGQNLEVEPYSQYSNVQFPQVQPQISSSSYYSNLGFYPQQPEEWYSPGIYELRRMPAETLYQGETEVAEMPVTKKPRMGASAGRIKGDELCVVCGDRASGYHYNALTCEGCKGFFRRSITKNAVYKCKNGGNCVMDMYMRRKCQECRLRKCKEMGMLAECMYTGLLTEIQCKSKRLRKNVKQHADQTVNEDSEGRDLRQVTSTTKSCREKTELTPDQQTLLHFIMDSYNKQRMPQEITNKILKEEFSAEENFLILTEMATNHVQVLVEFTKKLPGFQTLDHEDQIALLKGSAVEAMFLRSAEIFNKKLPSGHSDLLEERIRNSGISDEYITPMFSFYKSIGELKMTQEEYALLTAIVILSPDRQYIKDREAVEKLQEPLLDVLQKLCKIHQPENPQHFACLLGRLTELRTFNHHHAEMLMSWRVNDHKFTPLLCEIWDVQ

COc1cccc(OC)c1
inactive: Potency [1] | outcome [2] | Potency [3] | outcome [4] | outcome [5] | outcome [6] | outcome [7] | Potency [8] | outcome [9] | outcome [10] | outcome [11] | outcome [12] | outcome [13] | outcome [14] | outcome [15] | outcome [16] | Potency [17] | Potency [18] | outcome [19] | Potency [20]

C=C[Si](OC)(OC)OC
inactive: Potency [1] | outcome [2] | Potency [3] | outcome [4] | outcome [6] | Potency [8] | outcome [9] | outcome [10] | outcome [11] | outcome [12] | outcome [13] | outcome [14] | outcome [15] | outcome [16] | Potency [17] | Potency [18] | outcome [19] | Potency [20]

Cn1cnc2c(=O)[nH]c(N)nc21
inactive: Potency [1] | outcome [2] | Potency [3] | outcome [4] | outcome [6] | Potency [8] | outcome [9] | outcome [10] | outcome [11] | outcome [13] | outcome [14] | outcome [15] | outcome [16] | Potency [17] | Potency [18] | outcome [19] | Potency [20]

CCCc1ccc(N)cc1
inactive: Potency [1] | outcome [2] | Potency [3] | outcome [4] | outcome [6] | Potency [8] | outcome [9] | outcome [10] | outcome [11] | outcome [12] | outcome [13] | outcome [14] | outcome [15] | outcome [16] | Potency [17] | Potency [18] | outcome [19] | Potency [20]

O=C(O)c1ccccc1S
inactive: Potency [1] | outcome [2] | Potency [3] | outcome [4] | outcome [5] | outcome [6] | outcome [7] | Potency [8] | outcome [9] | outcome [11] | outcome [13] | outcome [14] | outcome [15] | outcome [16] | Potency [17] | Potency [18] | outcome [19] | Potency [20]

CCn1cc(C(=O)O)c(=O)c2cc(F)c(N3CCN(C)CC3)cc21
inactive: Potency [1] | outcome [2] | Potency [3] | outcome [4] | outcome [6] | Potency [8] | outcome [13] | outcome [14] | outcome [15] | outcome [16] | activity, negative = cytotoxicity [17] 0.209% [at 19 µM] | activity change, negative = inhibition [18] -0.847% [at 19 µM] | viability change, negative = cytotoxic [19] 2.53% [at 15.8 µM] | activation [20] 0.51% [at 15.8 µM]

[O-][N+](=Nc1ccccc1)c1ccccc1
inactive: Potency [1] | outcome [2] | Potency [3] | outcome [6] | Potency [8] | outcome [12] | outcome [13] | outcome [14] | outcome [15] | outcome [16] | Potency [17] | Potency [18] | outcome [19] | Potency [20]

CCCCCCCCCCCCCCCCCCOCC(O)CO (centres undefined)
inactive: Potency [1] | outcome [2] | Potency [3] | outcome [4] | Potency [8] | outcome [10] | outcome [12] | outcome [13] | outcome [14] | outcome [15] | outcome [16] | Potency [17] | Potency [18] | outcome [19] | Potency [20]
